Sampled rows, rich in hits. Any-hit rate of the full collection: about 21%.
Pf growth 96h – Primary qHTS for delayed death inhibitors of the malarial parasite plastid, 96 hour incubation. P. falciparum luciferase reporter growth, 96 h. Potency, µM (titrated, usually from 28.7 µM), inactives show at the top dose activity change, negative = inhibition, most hits filed as inhibitors. 320,000 compounds, 6.9% hits. AID 504834, 2011; further: potency means the concentration at half of the fitted maximal effect; on the % scale 0 is the no-effect control and ±100 the full control effect
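Readout is luminescence from an integrated firefly luciferase in P. falciparum. Red cells, 2% hematocrit and 0.05% parasitemia final, were cultured with compound through two parasite generations (96 hours) at 37 C, 5% CO2.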
Shiga toxin inh – A qHTS for Small Molecule Inhibitors of Shiga Toxin | 290,000 compounds, 9.2% hits | inhibition, % at 38.7 µM | Vero cells, Shiga toxin protein synthesis inhibition reporter; in the data active means inhibition mostly above about 28%, no sharp cut-off; inactive means mostly below about 43%; further: 0% is about no effect
Cycloheximide cs – Cycloheximide Counterscreen for Small Molecule Inhibitors of Shiga Toxin. max response, %. cell reporter, cycloheximide protein synthesis inhibition counterscreen. 300,000 compounds, 12% hits; in the data active means max response mostly above about 13%, no sharp cut-off; inactive means mostly below about 14%; further: read at 38.3 µM for the half of the compounds with a filed dose; 0% is about no effect
Pf growth 48h – Primary qHTS for delayed death inhibitors of the malarial parasite plastid, 48 hour incubation; 310,000 compounds, 5.9% hits; AID 504832, 2011; P. falciparum luciferase growth in erythrocytes, 48 h; Potency, µM (series often up to 28.7 µM), inactives show at the top dose activity change, negative = inhibition, usual class: inhibitors; further: potency means the concentration at half of the fitted maximal effect; on the % scale 0 is the no-effect control and ±100 the full control effect
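First compound was added to culture medium, then infected red cells at 0.1% parasitemia and 2% hematocrit (final). After incubation at 37 C under 5% CO2, luciferase detection reagent was dispensed and light output recorded.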
The depositor's hits bear a star. Unless noted, the call rests on the fitted dose curve; in most records, active means well fitted inhibition curve with a large enough effect; inconclusive means small, poorly fitted or top-dose-only effect, or another doubt; inactive means no such curve, though single readings can be large or run the other way.

Cc1ccccc1C(=O)Nc1ccnn1C1CCN(Cc2cnn(C(C)C)c2)CC1 was read as Pf growth 96h inconclusive, Shiga toxin inh 11.6, Cycloheximide cs 9.9 and Pf growth 48h inconclusive.
Screening COc1ccccc1-c1nnc2sc(COc3ccccc3)nn12 returned Pf growth 96h -15.1%, Shiga toxin inh -9.2, Cycloheximide cs 1.5 and Pf growth 48h inconclusive.
`CCc1cccc(NC2c3ccccc3C(=O)N2c2ccc(C)cn2)c1` (configuration not stated) gave Pf growth 96h inconclusive, Shiga toxin inh 89.7* and Cycloheximide cs 40.6.
COc1ccc(NC(=O)c2noc3c2CCC3)cc1 was read as Shiga toxin inh 65.3*, Cycloheximide cs 34.8* and Pf growth 48h -15.7%.
`CCOC(=O)C1=C(C)N(C2CCCCC2)C(=O)C1` gave Shiga toxin inh -1.9, Cycloheximide cs -4.4 and Pf growth 48h inconclusive.
For Cc1[nH]c2ccccc2c1/C=N/NC(=O)CCC(=O)Nc1ccccc1 the results were Pf growth 96h 46.6%, Shiga toxin inh 10.5, Cycloheximide cs -1.4 and Pf growth 48h 22.4%.
`CCNC(=O)/C(C#N)=C/c1c(N2CCN(Cc3ccc4c(c3)OCO4)CC2)nc2c(C)cccn2c1=O` gave Pf growth 96h 3.7µM*, Shiga toxin inh -18.5, Cycloheximide cs -1.7 and Pf growth 48h 7.38µM*.
Screening CCNc1ccc(C(=O)OCC)cc1NC(=O)c1cccc(S(=O)(=O)N(C)c2ccccc2)c1 returned Pf growth 96h 2.33µM*, Shiga toxin inh -8.0, Cycloheximide cs 1.8 and Pf growth 48h inconclusive.
Cc1cc(N2CCN(C(=O)c3ccco3)CC2)c2ccccc2n1 was read as Pf growth 96h -41.1%, Shiga toxin inh -8.4, Cycloheximide cs 0.3 and Pf growth 48h -4.8%.
For Cc1ccc(S(=O)(=O)N2CCN(c3cccc(C)c3)CC2)cc1 the results were Pf growth 96h inconclusive, Shiga toxin inh -3.1, Cycloheximide cs -2.0 and Pf growth 48h 20.1%.
For Cc1ccc(CSC2=Nc3ccccc3C3=NC(CC(=O)NCc4ccco4)C(=O)N23)cc1 (configuration not stated) the results were Shiga toxin inh 67.9*, Cycloheximide cs 37.6* and Pf growth 48h 1.31µM*.
Screening CCN1CCN(C(=O)c2ccc3c(c2)N(Cc2ccccc2)C(=O)c2ccccc2S3=O)CC1 (configuration not stated) returned Pf growth 96h inconclusive, Shiga toxin inh -4.5, Cycloheximide cs -1.8 and Pf growth 48h inconclusive.
Screening COCCN1CN=C(Nc2nc(C)c3ccc(C)cc3n2)NC1 returned Pf growth 96h 3.0%, Shiga toxin inh -13.9, Cycloheximide cs -3.9 and Pf growth 48h 2.08µM*.
Screening Nc1c([N+](=O)[O-])ccc(Oc2ccccc2)c1Cl returned Shiga toxin inh 26.3 and Cycloheximide cs 7.4.
Cc1ccc(C(=O)NCCc2c[nH]c3ccccc23)s1 was read as Pf growth 96h 110.7%, Shiga toxin inh 85.4*, Cycloheximide cs 51.7* and Pf growth 48h 69.9%.
Screening Cc1cc(C)cc(OCC(=O)N/N=C/c2ccccn2)c1 returned Pf growth 96h 4.6%, Shiga toxin inh -7.4, Cycloheximide cs 11.0 and Pf growth 48h -2.6%.
CC1CCCN(C(=O)CCS(=O)(=O)c2ccc3c(c2)NC(=O)C(C)S3)C1 (configuration not stated) was read as Pf growth 96h 15.8%, Shiga toxin inh 16.1, Cycloheximide cs -1.4 and Pf growth 48h -9.8%.
Screening CC(=O)c1ccc(NC(=S)N2CCCC(CO)C2)cc1 (configuration not stated) returned Pf growth 96h 62.7%, Shiga toxin inh 51.3*, Cycloheximide cs 38.3* and Pf growth 48h 17.2%.
Screening O=C(c1cccs1)N1CCN(c2ccc(Cl)cc2)CC1 returned Pf growth 96h 51.8%, Shiga toxin inh 19.8, Cycloheximide cs 22.2* and Pf growth 48h 1.1%.
Screening COc1ccc(/C=C/C(=O)CC(O)(c2ccccc2)C(F)(F)F)cc1 (configuration not stated) returned Pf growth 96h inconclusive, Shiga toxin inh -1.7, Cycloheximide cs -1.8 and Pf growth 48h 13.1µM*.
`CCOC(=O)/C(=N\Nc1ccc(Br)cc1)N1CCN(c2ccccc2OC)CC1` gave Pf growth 96h inconclusive, Shiga toxin inh 23.7, Cycloheximide cs 1.3 and Pf growth 48h 14.7µM*.
Screening CC1(C)C(=O)N(CCN2CCC(C(=O)c3ccc(F)cc3)CC2)c2ccccc21 returned Pf growth 96h inconclusive and Pf growth 48h 14.7µM*.
O=C(CCCN1C(=O)/C(=C/c2cccc(Br)c2)SC1=S)NCCCN1CCOCC1 was read as Pf growth 96h 3.29µM*, Shiga toxin inh -13.3, Cycloheximide cs 9.6 and Pf growth 48h inconclusive.
Screening COc1ccc(-c2csc(Nc3ncccc3C)n2)cc1 returned Pf growth 96h -27.2%, Shiga toxin inh -2.1, Cycloheximide cs -5.2 and Pf growth 48h 101.4%.
For Cc1ccc(NC(=O)c2oc3ccc(S(=O)(=O)N4CCC5(CC4)OCCO5)cc3c2C)cc1C the results were Pf growth 96h inconclusive, Shiga toxin inh -2.2, Cycloheximide cs 0.7 and Pf growth 48h 13.1µM*.
For Cc1ccc(Cl)c(OC(=O)c2nn(C(C)C)c(=O)c3ccccc23)c1 the results were Pf growth 96h inconclusive, Shiga toxin inh 6.2, Cycloheximide cs -1.7 and Pf growth 48h 4.3%.
For COc1ccc(-c2cc(-c3ccccc3O)[nH]n2)cc1 the results were Pf growth 96h 224.2%, Shiga toxin inh 71.5*, Cycloheximide cs 54.5* and Pf growth 48h 58.6%.
O=C(Oc1ccccc1Cl)C1CCN(C(=O)c2ccc(F)cc2)CC1 was read as Pf growth 96h 3.5% and Pf growth 48h 26.3%.
CCN1CCN(c2ccc(S(=O)(=O)N3CCCCC3)cc2NC(=O)c2ccc(F)cc2)CC1 was read as Pf growth 96h 9.28µM*, Shiga toxin inh -8.1, Cycloheximide cs -3.6 and Pf growth 48h inconclusive.
For O=C(COC(=O)C1CCC(N2C(=O)C3C4CCC(C4)C3C2=O)CC1)c1ccc(F)cc1 (configuration not stated) the results were Pf growth 96h inconclusive, Shiga toxin inh 17.2, Cycloheximide cs -5.5 and Pf growth 48h 9.1%.
For Cc1cc(NC(=O)CN2CCN(c3ccc(O)cc3)CC2)no1 the results were Pf growth 96h 9.28µM*, Shiga toxin inh -15.1, Cycloheximide cs -4.0 and Pf growth 48h inconclusive.
`CC(=O)c1c(C)[nH]c(C(=O)COC(=O)c2ccc(Cl)nc2)c1C` gave Pf growth 96h -23.9% and Pf growth 48h -10.4%.
Screening CCC(CC)C(=O)Nc1cccc(/C(C)=N/NC(=O)c2ccccc2Cl)c1 returned Pf growth 96h inconclusive, Shiga toxin inh 29.5 and Cycloheximide cs 16.0*.
`CNc1cc([N+](=O)[O-])ccc1OCc1ccccc1` gave Pf growth 96h 24.5%, Shiga toxin inh 89.5*, Cycloheximide cs 27.2* and Pf growth 48h 21.9%.
